# HT1080 IDH1KD tx: qHTS for induction of synthetic lethality in tumor cells producing 2HG: qHTS for the HT-1080-IDH1KD cell line. HT-1080 IDH1 knockdown viability, ATP luminescence, 48 h. Potency, µM (series often up to 46.1 µM), actives largely listed as cytotoxic. 360,000 compounds, 2% hits. AID 686971, 2013
#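 Luminescent ATP read-out (CellTiter-Glo, 10 min at room temperature) after 48 h compound exposure at 37 °C gave viability of IDH1-knockdown HT-1080 cells. Activity was normalised to DMSO and cell-free wells, then fitted as concentration-response curves.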
# HepG2 viability: qHTS for Inhibitors of TGF-b: Cytotox Counterscreen; Potency, µM (titrated, usually from 46.1 µM), most hits filed as cytotoxic; AID 588856, 2011; 410,000 compounds, 0.76% hits; HepG2 CAGA-GFP viability, ATP luminescence, 18 h
#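 HepG2 CAGA-GFP cells (1000/well, DMEM with 1% FBS) received compound, then TGF-beta at 500 pg/mL final, and were incubated 18 hours at 37 degrees C. Viability was read by CellTiter-Glo luminescence. Media-only wells were set as complete cell-killing and DMSO as no toxicity.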
# HT1080-NT tox: qHTS for induction of synthetic lethality in tumor cells producing 2HG: qHTS for the HT-1080-NT fibrosarcoma cell line; HT-1080-NT fibrosarcoma viability, CellTiter-Glo ATP luminescence, 48 h; Potency, µM (doses to about 46.1 µM), actives largely listed as cytotoxic; 360,000 compounds, 1.6% hits;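 further: NT is the 2HG producing partner of a matched IDH1 knockdown line; nearly all actives have a fitted effect of over 55% in size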
#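 Read-out is CellTiter-Glo luminescence after 10 minutes at room temperature, following 48 hours' compound treatment of HT-1080-NT cells (750 cells/well, RPMI, 5% FBS, 37 degrees C).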
# TDP1 cell noCPT: qHTS for Inhibitors of human tyrosyl-DNA phosphodiesterase 1 (TDP1): qHTS in cells in absence of CPT | Potency, µM (series often up to 46.2 µM), hits mostly inhibitors | AID 686978, 2013 | DT40 Tdp1-/- hTDP1 cells, no CPT, ATP luminescence, 48 h | 420,000 compounds, 15% hits; further: nearly all actives have a fitted effect of over 55% in size
#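 Luminescent ATP content (CellTiter-Glo) served as the growth readout. Knockout chicken DT40 cells expressing human TDP1 were exposed to compounds without camptothecin for a minimum 48 hr at 37 °C.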
# TGFb inhibitor: qHTS for Inhibitors of TGF-b | 410,000 compounds, 1.2% hits | Potency, µM (doses to about 46.1 µM), hits mostly inhibitors | HepG2 CAGA-GFP TGF-b/SMAD3 reporter, GFP fluorescence, 18 h; TGF-beta stimulated, 500 pg/mL final; further: nearly all actives have a fitted effect of over 65% in size
#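 Read-out: total well GFP (ex488/em500-530) summed from mean per-cell fluorescence. Cells: HEPG2 CAGA-GFP, 1% FBS DMEM, 18 h at 37 degrees C with 500 pg/mL final TGF-beta. Unstimulated wells served as the full-inhibition control; stimulated DMSO wells = 0%.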
# DT40 TDP1 CPT: qHTS for Inhibitors of human tyrosyl-DNA phosphodiesterase 1 (TDP1): qHTS in cells in presence of CPT | chicken DT40 Tdp1-/-;hTDP1 cells + 20 nM CPT, ATP luminescence, 48 h | Potency, µM (doses to about 46.2 µM), actives largely listed as inhibitors | 420,000 compounds, 12% hits | AID 686979, 2013; further: nearly all actives have a fitted effect of over 55% in size
#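 Chicken DT40 Tdp1-/- cells stably complemented with human TDP1 were seeded at 400 cells/well in medium containing 20 nM camptothecin, exposed to pin-transferred compounds, and grown at 37 °C for at least 48 hr. Viability was read as ATP luminescence.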
# Hits are given with their value; – = inactive; ? = inconclusive; · = no result shown; ! = not confirmed by another sample; [ ] = dose if it differs, or a comment. Hits are enriched below; roughly 17% of the tested compounds scored in any of these assays. The call rests on the fitted dose curve; in most records, active means well fitted curve in the direction sought with a large enough effect; inconclusive means small, poorly fitted or top-dose-only effect, or another doubt; inactive means no such curve, though single readings can be large; an effect the other way counts as inactive or inconclusive.
SMILES,HT1080 IDH1KD tx,HepG2 viability,HT1080-NT tox,TDP1 cell noCPT,TGFb inhibitor,DT40 TDP1 CPT
CC(C)c1ccc(NC(=O)c2cc(Br)ccc2Br)cc1,–,–,–,26µM,–,?
Cn1c(Oc2ccc(Cl)cc2)c(C=O)c2ccccc21,?,–,?,26µM,?,?
CC(=O)O[C@]1(C(C)=O)CC[C@H]2[C@@H]3C=C(C)C4=CC(=O)CC[C@@H]4[C@H]3CC[C@@]21C,–,–,?,4.61µM,–,?
O=C(Oc1csc(=S)n1C(=O)c1ccccc1)c1ccccc1,–,–,–,?,–,?
C1CN(CCN2CCOCC2)CCN1,–,–,–,–,–,–
CN1C(=O)/C(=N\OC(=O)c2cccc3ccccc23)c2ccccc21,?,–,13µM,13µM,?,12µM
CC1C(=O)N(Cc2cn(CCC3OCCCO3)nn2)CCS(=O)(=O)N1Cc1ccc(-c2cccc(CO)c2)cc1 (stereo not drawn),–,–,–,?,–,–
N#CC1=C(N)C(C#N)(C#N)[C@H](c2cccnc2)[C@H]2CN(C(=O)OCc3ccccc3)CC=C12,?,–,–,15µM,–,?
CCCCNC(=O)[C@@H]1CC=C[C@@H]2CCN(Cc3ccccc3)C(=O)[C@@H]21,·,–,·,–,–,–
COc1ccc(OC)c(-c2cc(Cl)c3c(c2)CC(CNC(=O)/C=C/c2ccccn2)O3)c1 (stereo not drawn),·,·,·,–,·,–[9.04 µM]
CCOc1cc2[nH]c(=O)n(CCCC(=O)N3CCN(c4ccc(OC)cc4)CC3)c(=O)c2cc1OCC,·,–,·,21µM,–,?
CCOc1ccc(N(CC(=O)NC2CCCC2)C(=O)CSc2nnc(COc3ccccc3)o2)cc1,–[9.24 µM],–,–,20.6µM,–,20.6µM
CCCCN(CC)C(=O)CSc1nc2ccccc2c(=O)n1Cc1ccco1,·,–,·,?,–,?
CN(C)c1ccc(C(=O)N2CCN(c3cc(C(F)(F)F)nc4ccccc34)CC2)cc1,–,–,–,?,–,?
O=C(Nc1ccccc1)Nc1ccc(Br)cc1F,–,–,–,21µM,–,15µM
COc1cccc(CN2CCOc3ccc(CN4C[C@@H](C)O[C@@H](C)C4)cc3C2)c1OC,·,·,·,–,·,–
CN(C1CCCCC1)S(=O)(=O)c1cn(C)c(=O)n(C)c1=O,–,–,–,–,?,–
CCOc1ccc(C(=O)Nc2cccc(NC(=O)c3ccc(Cl)cc3Cl)c2)cc1,·,–,·,21µM,11µM,?
CCc1ccc(OCC2c3cc(OC)c(OC)cc3CCN2C(=O)COc2ccccc2)cc1 (stereo not drawn),·,–,·,16.4µM,–,?
COc1cc(CN(C(=O)Nc2cccc(Cl)c2)c2ccccn2)cc(OC)c1OC,·,–,·,?,–,?
CN(C)c1ccc(C2CC(c3c(O)n(C4CCCCC4)c(=O)[nH]c3=O)=Nc3ccccc3S2)cc1 (stereo not drawn),·,–,·,–,–,–
CCn1c(=O)cc(SCC(=O)N2CCN(c3ccccc3F)CC2)c2ccccc21,–,–,–,26µM!,–,?
O=c1c2sccc2[nH]c(=S)n1Cc1ccccc1,–,–,–,–,–,–
Fc1ccc(CNC(=S)Nc2cccc(C(F)(F)F)c2)cc1,?,–,?,18µM,?,?
CN(Cc1ccccc1)c1ccc(/C=C/c2sc3ccccc3[n+]2C)cc1,·,–,·,0.11µM,3.2µM,0.089µM
O=C(CCC1N=C2c3ccccc3N=C(SCc3cccc(F)c3)N2C1=O)NC1CCCCC1 (stereo not drawn),·,–,·,–,–,–

# Screens as filed in PubChem.
